Structures are written as SMILES. Several values for one entry are separate records, joined by “and”; a condition that tells them apart may be missing. Equal values may be shown once. Values without a mark were called inactive. Inconclusive results are not listed. Activity calls are given as the source filed them. Calls follow the shape of the full dose curve.

In PubChem BioAssay (Tox21) one finds Potency, activity change, negative = inhibition and outcome data, which are given here for 26 molecules.

The target in assay [1] is Acetylcholinesterase (Homo sapiens) (UniProt P22303). Put plainly: Acetylcholinesterase (AChE) small molecule antagonists: enzyme-based qHTS assay (AID 1347397). Also: nearly all actives have a fitted effect of over 55% in size. Also: potency is read from the fitted curve at half-maximal effect. The conditions noted are these: Potency: AChE enzyme activity inhibition; outcome: AChE enzyme activity inhibition; series mostly up to 115 µM. In a few lines:
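Colorimetric DTNB readout of acetylthiocholine hydrolysis, 10 min at room temperature, after 30 min room-temperature exposure of 50 mU/mL recombinant human enzyme to compound; DMSO vehicle control.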
Background: Quantitative high-throughput screening tests each substance at several concentrations.

For assay [2] the target is unchanged. Put plainly: Acetylcholinesterase (AChE) small molecule antagonists: fluorescence cell-based qHTS assay (AID 1347398). Also: nearly all actives have a fitted effect of over 50% in size. Also: potency is read from the fitted curve at half-maximal effect. The conditions noted are these: SH-SY5Y cells; Potency: AChE activity; outcome: AChE activity; series mostly up to 115 µM. The procedure, abridged: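 Cellular AChE activity read as thiocholine from acetylthiocholine hydrolysis, detected by Thiolite Green fluorescence at 490/520 nm after 40 min at room temperature. Compounds were pre-incubated 30 min at 37 C on adherent SH-SY5Y cells.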

Assay [3] shares this target. Put plainly: Acetylcholinesterase (AChE) small molecule antagonists: enzyme-based qHTS assay with human liver microsomes (AID 1347399). Also: nearly all actives have a fitted effect of over 60% in size. The conditions noted are these: Potency: qHTS inhibition; outcome: qHTS inhibition; series mostly up to 115 µM. The procedure, abridged: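 Recombinant human AChE (50 mU/mL in the enzyme mix) and human liver microsomes (0.25 mg/mL final) were preincubated with compound and NADPH (0.25 mg/mL final) for 30 min at 37 C. Acetylthiocholine/DTNB was then added; thiocholine was read colorimetrically after 10 min at room temperature.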
% is scaled to controls: 0 for no effect and ±100 for the full control effect.

Sequence of Acetylcholinesterase (Homo sapiens) (P22303 whole entry, looked up): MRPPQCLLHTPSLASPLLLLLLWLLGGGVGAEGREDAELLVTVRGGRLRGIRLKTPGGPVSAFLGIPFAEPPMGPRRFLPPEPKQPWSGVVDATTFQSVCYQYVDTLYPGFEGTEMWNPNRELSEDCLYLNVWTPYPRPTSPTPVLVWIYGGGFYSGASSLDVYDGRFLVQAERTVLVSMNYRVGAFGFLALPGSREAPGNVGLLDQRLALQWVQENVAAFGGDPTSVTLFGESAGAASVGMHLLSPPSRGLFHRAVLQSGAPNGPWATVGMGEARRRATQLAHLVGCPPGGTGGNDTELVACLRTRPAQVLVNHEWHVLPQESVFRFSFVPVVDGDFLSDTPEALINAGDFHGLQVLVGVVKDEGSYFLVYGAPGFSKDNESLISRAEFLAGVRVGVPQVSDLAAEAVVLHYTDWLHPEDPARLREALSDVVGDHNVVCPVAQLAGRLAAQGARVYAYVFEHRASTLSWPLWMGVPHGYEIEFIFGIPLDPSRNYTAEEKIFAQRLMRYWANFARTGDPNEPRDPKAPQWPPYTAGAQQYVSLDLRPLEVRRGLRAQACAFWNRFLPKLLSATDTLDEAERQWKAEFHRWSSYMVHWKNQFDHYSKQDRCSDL

Consider `CCNS(=O)(=O)c1ccc(C)cc1`, for which the Potency entry in assay [1], in assay [2] and in assay [3] was “inactive” each time.

Consider `NC(=O)NS(=O)(=O)c1ccc(Cl)cc1`, for which the Potency result in assay [1], in assay [2] and in assay [3] was “inactive” in each case.

Take `N=C(N)c1ccc(OCCCOc2ccc(C(=N)N)cc2)cc1`: the Potency entry in assay [1], in assay [2] and in assay [3] was “inactive” each time.

With `Cc1c(C)c([N+](=O)[O-])c(C(C)(C)C)c([N+](=O)[O-])c1C`, the Potency entry in assay [1], in assay [2] and in assay [3] was “inactive” each time.

Consider `CCCCCCCCCCCCCC[P+](CCCC)(CCCC)CCCC`, for which the Potency was 31.6 µM (active) and 39.9 µM (active) in assay [1]; 35.4 µM (active) and 63.3 µM (active) in assay [2]. Also, the Potency result in assay [3] is “inactive”.

With `[O-][n+]1cccc(/C(Cl)=N/OC[C@@H](O)CN2CCCCC2)c1`, the Potency result in assay [1], in assay [2] and in assay [3] was “inactive” in each case.

`Cc1nc2n(c(=O)c1CCN1CCC(c3noc4cc(F)ccc34)CC1)CCC[C@H]2O`: the results for the activity change, negative = inhibition in assay [1], in assay [2] and in assay [3] were -5.56% [at 23.6 µM], -17.1% [at 23.8 µM] and -2.77% [at 23.6 µM], respectively.

For the molecule `C=Cc1ccc(S(=O)(=O)O)cc1`, the Potency result in assay [1], in assay [2] and in assay [3] was “inactive” throughout.

With `CCN1CCC[C@H]1CNC(=O)c1cc(S(N)(=O)=O)ccc1OC`, the Potency entry in assay [1], in assay [2] and in assay [3] was “inactive” throughout.

For the molecule `CC[N+](CC)(CC)CCOC(=O)C(C1CCCC1)C1CCCC1`, the Potency entry in assay [1], in assay [2] and in assay [3] was “inactive” in each case.

As to `CCCCCCCCCCCCCCCCCCNC(=O)OC1CCN(C(=O)OC[C@H](COC(=O)N(Cc2cccc[n+]2CC)C(=O)c2ccccc2OC)OC)CC1`, the Potency in assay [1] is 30.9 µM (active). The Potency result in assay [2] and in assay [3] was “inactive” throughout.

Take `Cc1cccc(O)c1N`: the Potency entry in assay [1], in assay [2] and in assay [3] was “inactive” each time.

In the case of `CCCCCCCC[N+](CCCCCCCC)(CCCCCCCC)CCCCCCCC`, the figures for the Potency in assay [1] and in assay [2] were 39.8 µM (active) and 70.9 µM (active), respectively. Also, in assay [3], the Potency result is “inactive”.

On to `O=C1c2ccccc2S(=O)(=O)N1CCCCN1CCN(c2ncccn2)CC1`, for which the Potency entry in assay [1], in assay [2] and in assay [3] was “inactive” each time.

For `COCCOc1cc2cc(C(=O)NC3CCN(C(C)C)CC3)n(CC(=O)Nc3ccc(Cl)cn3)c2cn1`, the Potency entry in assay [1] and in assay [3] was “inactive” each time.

In the case of `N#C/C(=C1/SC[C@@H](c2ccc(Cl)cc2Cl)S1)n1ccnc1`, the Potency entry in assay [1] and in assay [3] was “inactive” in each case.

`C=C(C)C(=O)OC1CC(C)CC(C)(C)C1` (stereo not given): the Potency entry in assay [1], in assay [2] and in assay [3] was “inactive” throughout.

For the molecule `CCN1CCN(C(=O)N[C@@H](C(=O)N[C@@H]2C(=O)N3C(C(=O)O)=C(CSc4nnnn4C)CS[C@H]23)c2ccc(O)cc2)C(=O)C1=O`, the Potency entry in assay [1] and in assay [3] was “inactive” in each case.

Take `Cc1ccc(NC(=O)c2ccc(CN3CCN(C)CC3)cc2)cc1Nc1nccc(-c2cccnc2)n1`: the Potency result in assay [1] and in assay [3] was “inactive” throughout.

Regarding `c1ccc2c(c1)CCCC2C1=NCCN1` (stereo not given), the Potency entry in assay [1] and in assay [3] was “inactive” in each case.

As to `CC(C)OC(=O)C(C)N(C(=O)c1ccccc1)c1ccc(F)c(Cl)c1` (stereo not given), the Potency entry in assay [1], in assay [2] and in assay [3] was “inactive” each time.

Take `CN(C)CCC=C1c2ccccc2C=Cc2ccccc21`: the molecule was called inactive in assay [1] and in assay [3].

As to `NC(=O)C(c1ccccc1)(c1ccccc1)[C@@H]1CCN(CCc2ccc3c(c2)CCO3)C1`, the Potency result in assay [1] and in assay [3] was “inactive” each time.

Regarding `CC[C@H]1O[C@]2(CC[C@@H]1C)C[C@@H]1C[C@@H](C/C=C(\C)C[C@@H](C)/C=C/C=C3\CO[C@@H]4[C@H](O)C(C)=C[C@@H](C(=O)O1)[C@]34O)O2`, the Potency entry in assay [1], in assay [2] and in assay [3] was “inactive” each time.

In the case of `c1ccc2c(CC3=NCCN3)cccc2c1`, the Potency result in assay [1] and in assay [3] was “inactive” in each case.

For the molecule `NC(=O)c1ccncc1`, the Potency result in assay [1], in assay [2] and in assay [3] was “inactive” each time.
